Bioassay records: PubChem BioAssay, SRMLSC
NADH enzymes: inhibitors of enzymes used to reach an NAD/NADH endpoint; coupled PK/LDH NADH assays, four targets; hit rate 0.02% among 65,000; IC50, µM (doses to about 10 µM), without a hit: at the highest dose inhibition;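 active = single-dose screening hits from any of four coupled enzyme assays that gave an IC50 when retested across doses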;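 also: the DPM-DC format reads NADH fluorescence rather than 340 nm absorbance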
Spn PMK inh: blocks S. pneumoniae phosphomevalonate kinase; purified PMK, PK/LDH-coupled NADH absorbance 340 nm; hit rate 0.49% among 65,000; inhibition, % at 10 µM;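 active = top-ranked compounds by inhibition in the single 10 µM screen, taking a fixed number of the strongest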;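 also: 0% = full reaction with DMSO carrier and 100% = background rate without enzyme reaction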
Abs 340nm: absorbance at 340 nm; fold change at 10 µM; 65,000 tested, under 10 active; compound absorbance at 340 nm, fold over control;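 active = at 10 µM dose, initial 340 nm absorbance at least 2 fold that of control wells; inactive = change under 2 fold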;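 also: initial absorbance extrapolated from kinetic A340 decline of NADH oxidation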
DPM-DC inhibit: S. pneumoniae DPM-DC inhibition; purified DPM-DC, PK/LDH coupled NADH fluorescence; calls only at 10 µM; hit rate 0.49% among 65,000; AID 556;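 active = the 320 compounds with the highest percent inhibition in the single-dose primary screen, excluding strongly autofluorescent ones, cut at about 32% in these data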;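 also: kinetic rate of NADH fluorescence loss reporting ADP formed by the decarboxylase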
Spn MK inh: S. pneumoniae mevalonate kinase inhibition | purified MK, PK/LDH-coupled NADH absorbance 340 nm | inhibition, % at 10 µM | hit rate 0.48% among 65,000;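 active = ranked among the strongest by inhibition in the single 10 µM screen, a fixed top-ranked set picked for dose follow-up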
Autofluor 339: intrinsic fluorescence of library compounds, ex339/em460 – biochemical, MLSMR library, data from DPM-DC assay, artefact control, profiling panel. hit rate 5.5% among 65,000. fluorescence fold increase at 10 µM. compound autofluorescence, ex339/em460 nm, NADH buffer; stronger effect = higher value; 1 = no-compound wells, NADH background. AID 709;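 active = at 10 µM, mean starting fluorescence two-fold or more over control wells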;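 also: signal is the first read of a kinetic run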
* = called active by the depositor; i = inactive; · = no result given; + = active, no number. Rows were chosen to be rich in hits. Some 6.5% of all compounds tested hit in one or more screens of this group.

SMILES | NADH enzymes | Spn PMK inh | Abs 340nm | DPM-DC inhibit | Spn MK inh | Autofluor 339
CCOC(=O)Nc1nnc(-c2cccc(OC)c2)s1 | 3% | 0 | 1 | · | 5 | 3.8*
CCCCc1cc(=O)oc2cc(OCC(=O)N(CC)CC)ccc12 | 5% | 0 | 1.1 | · | 9 | 2.2*
CCCc1cc(Nc2c(C)n(C)n(-c3ccccc3)c2=O)n2c(nc3ccccc32)c1C#N | 3% | 0 | 1 | i | 9 | 1.2
CCn1nnc(-c2ccccc2NC(=O)C(F)(F)F)n1 | 0% | 0 | 1.1 | i | 0 | 1.1
CC(C)(C)C(=O)Cn1c(=O)n(CC2CCCO2)c(=O)c2ccccc21 (configuration not stated) | 7% | 16 | 0.99 | i | 3 | 1
CCc1ccc(CCC(=O)Nc2ccc(C)c(C)c2)o1 | 5% | 10 | 0.98 | + | 10 | 1.1
COc1ccccc1NC(=O)c1ccc(Br)o1 | 3% | 3 | 1.1 | i | 0 | 1
CC1=C(c2ccc(Cl)cc2)[N+](=O)C(C)(C)N1[O-] | 2% | 9 | 1 | i | 6 | 1.1
Cc1cc(C)c2c(n1)nn1c(C)c(CCC(=O)NCc3ccco3)c(C)nc21 | 10% | 10 | 1.1 | · | 9 | 2.1*
COCCN(Cc1cc2cc3c(cc2[nH]c1=O)OCO3)C(=O)c1cccs1 | 17% | 10 | 1.1 | + | 6 | 2.7*
O=C(NCCCO)c1ccc2[nH]c3ccccc3c2c1 | 11% | 10 | 1 | i | 2 | 2.7*
Cc1cc(-c2ccccc2)nc(N2CCN(c3ccccn3)CC2)n1 | 2% | 6 | 0.95 | i | 0 | 1.4
Cn1c(NC(=O)c2ccco2)c(-c2ccccc2)c(=O)c2ccccc21 | 9% | 8 | 1.1 | i | 10 | 0.94
Cc1cc(C)n(CC(O)CN2c3ccccc3Sc3ccccc32)n1 (configuration not stated) | 2% | 0 | 1 | i | 5 | 1.1
CC(C)=CC(=O)Nc1ccc(Br)cc1 | 5% | + | 0.97 | i | 14 | 1.1
COc1ccc(NC(=O)c2oc3ccccc3c2C)c(OC)c1 | 2% | 0 | 1.1 | i | 4 | 1.1
CCOC(=O)CSc1nnc(-c2cccnc2)n1Cc1ccccc1 | 5% | 3 | 0.97 | i | 9 | 1
Cc1ccnc(NC(=O)C2CCC(CNc3c(N4CCCC4)c(=O)c3=O)CC2)c1 (configuration not stated) | 1% | 7 | 1 | i | 3 | 1
CNc1oc(-c2ccccc2)nc1C#N | 7% | 5 | 1.1 | · | 9 | 2.1*
CCOC(=O)CSc1nc(N)c(C#N)c(-c2ccc(OC)cc2)c1C#N | 7% | 7 | 1 | i | 13 | 1.1
COc1ccc(OC)c(-c2cc(C(=O)Nc3cccc(Cl)c3)no2)c1 | 8% | 13 | 1.1 | · | 2 | 4.3*
Cn1c(NCCCO)nc2c(c1=O)C1(CCCCC1)Cc1ccccc1-2 | 9% | 11 | 1.1 | · | 7 | 3.8*
C/C(N)=C(\C#N)C(=O)NCc1ccccn1 | 8% | 12 | 1 | i | 11 | 1.1
OCCN(Cc1ccccc1)CC1CCCCC1 | 14% | 0 | 1.1 | i | 43* | 1.1
COc1ccc(Cn2c(=O)[nH]c3cc(C(=O)NCCCN4CCCC4=O)ccc3c2=O)cc1 | 7% | 13 | 1 | i | 8 | 1.2
SMILES | NADH enzymes | Spn PMK inh | Abs 340nm | DPM-DC inhibit | Spn MK inh | Autofluor 339
CCOC(=O)c1sc2nc(NC(=O)c3cccs3)sc2c1C | 0% | 0 | 1.1 | · | 0 | 2.1*
CC(=O)c1ccc(Oc2ncnc3sccc23)c(CN2CCOCC2)c1 | 8% | 25* | 1 | i | 0 | 1
N#CC(C(=O)NC1CCCCC1)c1nc2ccccc2nc1N1CCCCC1 (configuration not stated) | 55% | 41* | 1.1 | + | 31 | 1.8
CCOC(=O)c1cnn2c(C(F)(F)F)cc(-c3cn(C)nc3C)nc12 | 11% | 8 | 1.2 | · | 13 | 3.7*
COc1ccc2oc(=N)c(C(=O)Nc3ccccc3)cc2c1 | 7% | 11 | 0.98 | i | 7 | 1.2
CCc1cc2c(=O)c(-c3cnn(-c4ccccc4)c3)coc2c(CN2CCOCC2)c1O | 9% | 14 | 0.97 | i | 2 | 2.9*
CCOc1ccccc1CN(CCc1ccc2c(c1)OCO2)Cc1ccccn1 | 11% | 0 | 1 | i | 33 | 1
CCOc1cc(C(=O)NCCN2CCOCC2)cc(OCC)c1OCC | 18% | 3 | 1 | i | 50* | 1.1
O=C(NCCC1=CCCCC1)C1CCN(S(=O)(=O)c2cccc3nsnc23)CC1 | 4% | 9 | 1 | i | 9 | 1.1
COc1cc(S(=O)(=O)N2CCCC3(CCCCC3)C2)ccc1-n1cnnn1 | 3% | 0 | 1 | i | 6 | 2.8*
COC(=O)c1sc2ccccc2c1N | 7% | 7 | 1.1 | · | 6 | 2.1*
CCCc1cc(=O)[nH]c(SCC(=O)N(C)C2CCS(=O)(=O)C2)n1 (configuration not stated) | 8% | 17 | 1 | i | 4 | 0.99
CS(=O)(=O)N1CCCC(C(=O)NCc2ccccn2)C1 (configuration not stated) | 10% | 29* | 1 | i | 0 | 1
CCc1nc(-c2ccc(-c3ccc(OC)cc3)nc2OC)no1 | 5% | 9 | 1.1 | · | 0 | 2.1*
CCN1CCCC1CNC(=O)CSc1cc(=O)n(C)c2cc(Cl)ccc12 (configuration not stated) | 1% | 4 | 1.1 | i | 0 | 1.3
CCCSc1nc(N2CCCC2)c2c(c1C#N)CC(C)(C)OC2 | 1% | 1 | 1.1 | i | 1 | 1.2
CCN1CCCC1CN(Cc1cc2cc(C)cc(C)c2[nH]c1=O)C(=O)Nc1ccccc1OC (configuration not stated) | 9% | 16 | 1 | i | 11 | 1.3
COc1ccc(CN2CCN(C(=O)c3cc(OC)c(OC)c(OC)c3)CC2)cc1OC | 21% | 0 | 1.1 | i | 62* | 1.1
O=C(Nc1ccccc1C(=O)NCC1CCCO1)c1ccco1 (configuration not stated) | 2% | 5 | 1 | i | 7 | 1
O=c1oc2c(CN3CCOCC3)c(O)ccc2c2c1CCCC2 | 12% | 15 | 1.1 | · | 8 | 3.8*
CCOc1ccc(S(=O)(=O)NCc2ccco2)c2ccccc12 | 1% | 0 | 1 | i | 2 | 1.1
